# Laboratory results as given in PubChem BioAssay AID1159580 (chemical genetic matrix, 2015).
# Hit rate of the full screen: of about 5,500 compounds, about 2,000 (36%) were called active. About 18% were inconclusive and are not listed. The list shows a part of the results. Unmarked numbers belong to inactive results. No stated cut-off is given here; in the data, active means normalized growth mostly below about 0.91 (no sharp cut-off); inconclusive means no clear call, values can overlap the other calls; inactive means mostly above about 0.92.
# Assay: chemical genetic growth profiling, strain panel (AID 1159580);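 further: tested at 20 µM; growth read once vehicle control cultures reached saturation at 30 °C; 1 = growth at the plate median or of vehicle wells; lower values mean less growth of the strain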
# Settings: growth OD
# [1] = S. cerevisiae deletion strains, locus YDL101C, strain DUN1, active compounds read low
# [2] = S. cerevisiae deletion strains, locus YHR030C, strain SLT2, active compounds read low
structure (smiles),measurement,setting,value
Cc1ccc(-c2csc(-c3cccnc3)n2)c(C)c1,normalized growth,"S. cerevisiae deletion strains, locus YAR019C, strain CDC15, active compounds read low",0.948
same,normalized growth,"S. cerevisiae deletion strains, locus YBL105C, strain PKC1, active compounds read low",0.967
same,normalized growth,"S. cerevisiae deletion strains, locus YBR135W, strain CKS1, active compounds read low",0.954
same,normalized growth,"S. cerevisiae deletion strains, locus YBR136W, strain MEC1, active compounds read low",0.958
same,normalized growth,"S. cerevisiae deletion strains, locus YBR160W, strain CDC28, active compounds read low",0.963
same,normalized growth,"S. cerevisiae deletion strains, locus YDL017W, strain CDC7, active compounds read low",0.967
same,normalized growth,"S. cerevisiae deletion strains, locus YDL028C, strain MPS1, active compounds read low",0.964
same,normalized growth,[1],0.938
same,normalized growth,"S. cerevisiae deletion strains, locus YDL108W, strain KIN28, active compounds read low",0.964
same,normalized growth,"S. cerevisiae deletion strains, locus YDL132W, strain cdc53, active compounds read low",0.946
same,normalized growth,"S. cerevisiae deletion strains, locus YDL214C, strain PRR2, active compounds read low",0.88
same,normalized growth,"S. cerevisiae deletion strains, locus YDR052C, strain DBF4, active compounds read low",0.96
same,normalized growth,"S. cerevisiae deletion strains, locus YDR054C, strain cdc34, active compounds read low",0.943
same,normalized growth,"S. cerevisiae deletion strains, locus YDR226W, strain ADK1, active compounds read low",0.964
same,normalized growth,"S. cerevisiae deletion strains, locus YDR477W, strain SNF1, active compounds read low",0.87
same,normalized growth,"S. cerevisiae deletion strains, locus YER123W, strain YCK3, active compounds read low",0.769
same,normalized growth,"S. cerevisiae deletion strains, locus YER133W, strain GLC7, active compounds read low",0.85
same,normalized growth,"S. cerevisiae deletion strains, locus YFL009W, strain cdc4, active compounds read low",0.954
same,normalized growth,"S. cerevisiae deletion strains, locus YFL029C, strain CAK1, active compounds read low",0.943
same,normalized growth,"S. cerevisiae deletion strains, locus YFR003C, strain YPI1, active compounds read low",0.959
same,normalized growth,"S. cerevisiae deletion strains, locus YFR019W, strain FAB1, active compounds read low",0.821
same,normalized growth,"S. cerevisiae deletion strains, locus YFR028C, strain CDC14, active compounds read low",0.947
same,normalized growth,"S. cerevisiae deletion strains, locus YGR040W, strain KSS1, active compounds read low",0.832
same,normalized growth,"S. cerevisiae deletion strains, locus YGR052W, strain FMP48, active compounds read low",0.933
same,normalized growth,"S. cerevisiae deletion strains, locus YGR092W, strain DBF2, active compounds read low",0.737
same,normalized growth,[2],0.763 (active)
same,normalized growth,"S. cerevisiae deletion strains, locus YHR079C, strain IRE1, active compounds read low",0.839
same,normalized growth,"S. cerevisiae deletion strains, locus YHR082C, strain KSP1, active compounds read low",0.901
same,normalized growth,"S. cerevisiae deletion strains, locus YHR205W, strain SCH9, active compounds read low",0.886
same,normalized growth,"S. cerevisiae deletion strains, locus YIL147C, strain SLN1, active compounds read low",0.957
same,normalized growth,"S. cerevisiae deletion strains, locus YJL095W, strain BCK1, active compounds read low",0.772
same,normalized growth,"S. cerevisiae deletion strains, locus YJL128C, strain PBS2, active compounds read low",0.946
same,normalized growth,"S. cerevisiae deletion strains, locus YJL157C, strain FAR1, active compounds read low",0.898
same,normalized growth,"S. cerevisiae deletion strains, locus YJR016C, strain ILV3, active compounds read low",0.956
same,normalized growth,"S. cerevisiae deletion strains, locus YJR066W, strain TOR1 (second series), active compounds read low",0.796
same,normalized growth,"S. cerevisiae deletion strains, locus YJR066W, strain TOR1, active compounds read low",0.833
same,normalized growth,"S. cerevisiae deletion strains, locus YKL048C, strain ELM1, active compounds read low",0.939
same,normalized growth,"S. cerevisiae deletion strains, locus YKL067W, strain YNK1, active compounds read low",0.897
same,normalized growth,"S. cerevisiae deletion strains, locus YKL101W, strain HSL1, active compounds read low",0.914
same,normalized growth,"S. cerevisiae deletion strains, locus YKL193C, strain SDS22, active compounds read low",0.945
same,normalized growth,"S. cerevisiae deletion strains, locus YKL203C, strain TOR2, active compounds read low",0.847
same,normalized growth,"S. cerevisiae deletion strains, locus YLR113W, strain HOG1, active compounds read low",0.854 (active)
same,normalized growth,"S. cerevisiae deletion strains, locus YLR133W, strain CKI1, active compounds read low",0.905
same,normalized growth,"S. cerevisiae deletion strains, locus YLR403W, strain SFP1, active compounds read low",0.809
same,normalized growth,"S. cerevisiae deletion strains, locus YML070W, strain DAK1, active compounds read low",0.891
same,normalized growth,"S. cerevisiae deletion strains, locus YMR001C, strain CDC5, active compounds read low",0.957
same,normalized growth,"S. cerevisiae deletion strains, locus YMR205C, strain PFK2 (second series), active compounds read low",0.879
same,normalized growth,"S. cerevisiae deletion strains, locus YMR277W, strain FCP1, active compounds read low",0.951
same,normalized growth,"S. cerevisiae deletion strains, locus YNL006W, strain LST8, active compounds read low",0.96
same,normalized growth,"S. cerevisiae deletion strains, locus YNL020C, strain ARK1, active compounds read low",0.898
same,normalized growth,"S. cerevisiae deletion strains, locus YNL161W, strain CBK1, active compounds read low",0.96
same,normalized growth,"S. cerevisiae deletion strains, locus YNL183C, strain NPR1, active compounds read low",0.826
same,normalized growth,"S. cerevisiae deletion strains, locus YNL207W, strain RIO2, active compounds read low",0.935
same,normalized growth,"S. cerevisiae deletion strains, locus YNL222W, strain SSU72, active compounds read low",0.955
same,normalized growth,"S. cerevisiae deletion strains, locus YNL307C, strain MCK1 (second series), active compounds read low",0.862
same,normalized growth,"S. cerevisiae deletion strains, locus YOL078W, strain AVO1, active compounds read low",0.953
same,normalized growth,"S. cerevisiae deletion strains, locus YOL136C, strain PFK27, active compounds read low",0.894
same,normalized growth,"S. cerevisiae deletion strains, locus YOR061W, strain CKA2, active compounds read low",0.912
same,normalized growth,"S. cerevisiae deletion strains, locus YOR119C, strain RIO1, active compounds read low",0.881
same,normalized growth,"S. cerevisiae deletion strains, locus YOR231W, strain MKK1, active compounds read low",0.841
same,normalized growth,"S. cerevisiae deletion strains, locus YOR329C, strain SCD5, active compounds read low",0.951
same,normalized growth,"S. cerevisiae deletion strains, locus YPL031C, strain PHO85, active compounds read low",0.832
same,normalized growth,"S. cerevisiae deletion strains, locus YPL153C, strain RAD53, active compounds read low",0.838
same,normalized growth,"S. cerevisiae deletion strains, locus YPL204W, strain HRR25, active compounds read low",0.796
same,normalized growth,"S. cerevisiae deletion strains, locus YPL209C, strain IPL1, active compounds read low",0.955
same,normalized growth,"S. cerevisiae deletion strains, locus YPL256C, strain CLN2, active compounds read low",0.849 (active)
same,normalized growth,"S. cerevisiae deletion strains, locus YPR025C, strain CCL1, active compounds read low",0.959
same,normalized growth,"S. cerevisiae deletion strains, locus YPR106W, strain ISR1, active compounds read low",0.957
same,normalized growth,"S. cerevisiae deletion strains, locus YPR111W, strain DBF20, active compounds read low",0.966
same,normalized growth,"S. cerevisiae deletion strains, strain NNK1, active compounds read low",0.947
same,normalized growth,"S. cerevisiae deletion strains, strain TSCII, active compounds read low",0.948
CC(C)(C)c1cc(-c2csc(-c3ccc(Cl)cc3)n2)cc(C(C)(C)C)c1O,normalized growth,"S. cerevisiae deletion strains, locus YAL013W, strain DEP1, active compounds read low",1
same,normalized growth,"S. cerevisiae deletion strains, locus YBR229C, strain ROT2, active compounds read low",1.02
same,normalized growth,"S. cerevisiae deletion strains, locus YCL061C, strain MRC1, active compounds read low",1.01
same,normalized growth,[1],1.02
same,normalized growth,"S. cerevisiae deletion strains, locus YDL134C, strain PPH21, active compounds read low",1.02
same,normalized growth,"S. cerevisiae deletion strains, locus YDR150W, strain NUM1, active compounds read low",0.943
same,normalized growth,"S. cerevisiae deletion strains, locus YEL061C, strain CIN8, active compounds read low",1.03
same,normalized growth,"S. cerevisiae deletion strains, locus YGR078C, strain PAC10, active compounds read low",1.01
same,normalized growth,[2],1.09
same,normalized growth,"S. cerevisiae deletion strains, locus YHR087W, strain rtc3, active compounds read low",1.01
same,normalized growth,"S. cerevisiae deletion strains, locus YJL187C, strain SWE1, active compounds read low",1.02
same,normalized growth,"S. cerevisiae deletion strains, locus YJR043C, strain POL32, active compounds read low",1.01
same,normalized growth,"S. cerevisiae deletion strains, locus YJR075W, strain HOC1, active compounds read low",1.03
same,normalized growth,"S. cerevisiae deletion strains, locus YLR039C, strain RIC1, active compounds read low",1.09
same,normalized growth,"S. cerevisiae deletion strains, locus YLR058C, strain SHM2 (second series), active compounds read low",1.02
same,normalized growth,"S. cerevisiae deletion strains, locus YLR085C, strain ARP6, active compounds read low",1.22 [resistant] (active)
same,normalized growth,"S. cerevisiae deletion strains, locus YLR262C, strain YPT6, active compounds read low",1.05
same,normalized growth,"S. cerevisiae deletion strains, locus YML094W, strain GIM5, active compounds read low",1.03
same,normalized growth,"S. cerevisiae deletion strains, locus YMR219W, strain ESC1, active compounds read low",1.01
same,normalized growth,"S. cerevisiae deletion strains, locus YMR263W, strain SAP30, active compounds read low",0.96
same,normalized growth,"S. cerevisiae deletion strains, locus YNL153C, strain GIM3, active compounds read low",1
same,normalized growth,"S. cerevisiae deletion strains, locus YNL298W, strain CLA4 (second series), active compounds read low",1.04
same,normalized growth,"S. cerevisiae deletion strains, locus YNL322C, strain KRE1, active compounds read low",1.01
same,normalized growth,"S. cerevisiae deletion strains, locus YNR030W, strain Alg12, active compounds read low",1.03
same,normalized growth,"S. cerevisiae deletion strains, locus YOL006C, strain TOP1, active compounds read low",1.18
same,normalized growth,"S. cerevisiae deletion strains, locus YPL055C, strain LGE1, active compounds read low",0.911
same,normalized growth,"S. cerevisiae deletion strains, locus YPL241C, strain CIN2, active compounds read low",1.01
same,normalized growth,"S. cerevisiae deletion strains, locus YPR135W, strain CTF4, active compounds read low",1.07
same,normalized growth,"S. cerevisiae strains, strain wild type, active compounds read low",1.02
